# Measurements published in PubChem BioAssay.
# Results filed as inconclusive are left out. Activity calls are given as the source filed them.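 How the source made its calls, unless noted: active means inhibition above 50%, about 3 SD of the validation set; inactive means the rest.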
# What was measured:
# [1] = rapamycin-like changes in RPL19A-GFP expression – cell-based, S. cerevisiae, multiplex flow cytometry, primary screen (AID 1862; in the data active means percent of DMSO control GFP below about 86%;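 further: lower values mimic rapamycin by blocking the RPL19A rise seen in DMSO cells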); conditions: S. cerevisiae RPL19A-GFP strain, flow cytometry fluorescence, 3 h; at 10 µM; stronger effect = lower value
# [2] = TOR pathway GLN3 branch reporter MEP2-GFP changes – S. cerevisiae, multiplex flow cytometry, primary screen (AID 1867;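 active means GFP response, as percent of the DMSO control, above the screen-wide mean plus 3 SD, about 139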;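 further: median GFP channel fluorescence of barcode-gated MEP2-GFP cells measured by flow cytometry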); conditions: S. cerevisiae MEP2-GFP strain, 3 h, at 10 µM, stronger effect = higher value, 100% means same as DMSO wells
# [3] = TOR pathway RTG branch CIT2 reporter changes – S. cerevisiae, GFP fusion, multiplex flow cytometry, primary screen (AID 1870;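 active means percent response above a set limit, the screen-wide mean plus 3 SD, cut at about 130% in these data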;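 further: barcoded CIT2-GFP strain pooled with four other GFP strains with rapamycin as positive control; median GFP fluorescence per well over plate mean of DMSO wells so 100% = DMSO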); conditions: S. cerevisiae CIT2-GFP expression, 3 h, at 10 µM, stronger effect = higher value
# [4] = TOR pathway LAP4-GFP level changes – S. cerevisiae, multiplex flow cytometry, primary screen (AID 1873;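 active means GFP signal, as percent of the solvent control, above the screen mean plus 3 SD, about 149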); conditions: S. cerevisiae LAP4-GFP expression, 3 h, at 10 µM, stronger effect = higher value
# [5] = yeast AGP1-GFP level changes, GLN3 branch – cell-based, multiplex flow cytometry, S. cerevisiae, primary screen (AID 1887;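 active means GFP signal above the screen-wide mean plus 3 SD, that is over about 124.5% of the solvent control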;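 further: AGP1-GFP fusion strain of S. cerevisiae within a five-strain barcoded multiplex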); conditions: 3 h, at 10 µM, stronger effect = higher value
# [6] = reduced mouse 2C T cell binding to pMHC/ICAM-1 vesicles – MLPCN validation set, flow cytometry, LFA-1/ICAM-1 modulator project, pilot screen (AID 2523;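 active means response below a set limit, under 55% cells CD8-positive and vesicle-bound, and CD8 cells' 90th-percentile brightness under 279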;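 on vesicle binding response: mean PE anti-B7-1 fluorescence of CD8+ cells relative to row control; 100% = QL9-loaded vesicles with DMSO vehicle in the same plate row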); conditions: 2C mouse CD8+ T cells, at 7 µM, stronger effect = lower value; double positive events: measured here: CD8+/vesicle+ event percentage
# [7] = biological target: Integrin beta-1 (Homo sapiens) + Integrin alpha-4 (Homo sapiens) (UniProt P13612+P05556); experiment: alpha4beta1 integrin LIBS antibody binding reduction – U937 cells, HUTS-21 mAb, flow cytometry, validation set, VLA-4 allosteric modulator project, pilot screen (AID 2674); conditions: HUTS-21 LIBS mAb binding, at 6.7 µM, stronger effect = higher value, binding induced by LDV ligand;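 further: antibody binding induced by the VLA-4 ligand LDV present at three times its Kd; 0% = LDV ligand with antibody and no compound and 100% = antibody without LDV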
# [8] = calorie-restriction mimetic ROS inhibitors, yeast – validation compound set, pilot screen (AID 2706;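 active means superoxide response below 65% of plate, a cut near 3 SD across the whole screen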;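 further: yeast exposed to compound for one week at 30 degrees C before staining; 100% = mean of all compound wells on the same plate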); conditions: S. cerevisiae aging, superoxide DHE fluorescence; at 10 µM, stronger effect = lower value
# [9] = biological target: Beta-adrenergic receptor kinase 1 (Homo sapiens) (UniProt P25098); experiment: GRK2 binders displacing RNA aptamer, biochemical, validation, human GRK2, bead flow cytometry (AID 488806;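 active means aptamer binding inhibition above 30%, about 3 SD of noise from non-fluorescent compounds; inactive means inhibition at or below 30%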); conditions: bead-bound GRK2, FAM-aptamer displacement, at 10 µM, stronger effect = higher value
# [10] = biological target: AP-2 complex subunit beta (Homo sapiens) (UniProt P63010); experiment: beta-arrestin/AP2 interaction blockers – biochemical, validation set, GST-AP2 beads, flow cytometry, pilot screen (AID 504541;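 active means inhibition above 54%, about 3 SD of non-fluorescent compounds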;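 further: AP2 carries R879A mutation and is captured from E. coli lysate; bead-bound FITC arrestin peptide fluorescence measuring arrestin peptide binding to AP2; 0% = DMSO wells and 100% = excess unlabeled arrestin peptide control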); conditions: FITC arrestin peptide, at 10 µM, stronger effect = higher value, AP2 beta2 appendage fragment, R879A mutant
# [11] = cytosolic pH regulators acting via V-ATPase – S. cerevisiae, pHLuorin, HTS validation (AID 504600; in the data active means response above about 15%;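 further: plate controls were DMSO for no effect and reference compound for full effect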); conditions: V-ATPase proton transport, at 10 µM, stronger effect = higher value
# [12] = test system: anti-desmoglein-3 scFv antibody binding to human DSG3; experiment: blockers of pathogenic pemphigus antibody–desmoglein-3 binding – biochemical, validation compound set, bead-based, flow cytometry, pilot screen (AID 588368;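 active means binding below the plate cutoff, the plate median minus 3 SD, with a reading above zero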;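 further: signal is the median channel fluorescence of bead-bound GFP antibody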); conditions: Protein G beads, DSG3-Fc, scFv-GFP binding, at 10 µM, stronger effect = lower value
# [13] = Nile Red efflux blockade in pump-expressing yeast – validation compound set, multiplex, phenotypic, pilot screen (AID 588506;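 active means efflux inhibition above 0.42, the validation set average plus 4 SD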;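 further: Nile Red retained in cells so higher fluorescence means more efflux inhibition; 0 = negative control wells and 1 = enniatin B 25 µM full block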); conditions: S. cerevisiae pump-expressing triplex, Nile Red efflux flow cytometry; at 10 µM; stronger effect = higher value; the pumps come from Candida albicans
# [14] = biological target: ATP-binding cassette sub-family B member 6 (Homo sapiens) (UniProt Q9NP58); experiment: blockers of ABCB6-driven porphyrin uptake – K562-ABCB6 cells, flow cytometry, validation set, pilot screen (AID 588550;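 active means inhibition above the screen-wide mean plus 3 SD, about 51%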;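 further: 0% = DMSO wells and 100% = benzethonium chloride 70 µM positive control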); conditions: K562-ABCB6 porphyrin accumulation, 1 h, at 10 µM, stronger effect = higher value
# [15] = AML differentiation inducers, ER-HoxA9 marrow cells – cell-based, GFP/MAC1 double positive, flow cytometry, validation set, primary screen (AID 588685;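 active means differentiation response of at least 50%, scaled between solvent and reference control, from cells with both markers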;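 further: compound exposure lasts four days before antibody staining and flow analysis; 0% = DMSO wells and 100% = 5 µM fulvestrant positive control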); conditions: stronger effect = higher value, normalized: vehicle 0, fulvestrant 100
# Beta-adrenergic receptor kinase 1 (Homo sapiens), sequence (P25098 whole entry, looked up): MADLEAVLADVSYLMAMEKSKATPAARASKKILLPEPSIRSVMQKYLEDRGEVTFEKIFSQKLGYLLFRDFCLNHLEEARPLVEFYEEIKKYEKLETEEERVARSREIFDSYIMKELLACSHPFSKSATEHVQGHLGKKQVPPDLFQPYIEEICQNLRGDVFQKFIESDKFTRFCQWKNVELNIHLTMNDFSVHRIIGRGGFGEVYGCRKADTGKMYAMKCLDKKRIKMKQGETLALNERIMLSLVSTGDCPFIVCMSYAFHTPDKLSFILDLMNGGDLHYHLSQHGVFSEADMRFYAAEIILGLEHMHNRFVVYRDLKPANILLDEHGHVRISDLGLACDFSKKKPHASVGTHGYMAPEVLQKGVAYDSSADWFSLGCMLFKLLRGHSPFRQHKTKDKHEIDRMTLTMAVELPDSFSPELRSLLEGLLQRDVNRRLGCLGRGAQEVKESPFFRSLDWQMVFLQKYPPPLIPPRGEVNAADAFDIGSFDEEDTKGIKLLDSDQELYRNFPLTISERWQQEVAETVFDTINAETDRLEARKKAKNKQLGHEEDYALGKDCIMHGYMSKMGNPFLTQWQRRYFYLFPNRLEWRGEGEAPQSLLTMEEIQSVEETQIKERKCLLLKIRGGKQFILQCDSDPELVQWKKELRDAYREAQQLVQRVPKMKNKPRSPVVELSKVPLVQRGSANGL
# Integrin beta-1 (Homo sapiens) + Integrin alpha-4 (Homo sapiens), sequence (P05556 whole entry, looked up): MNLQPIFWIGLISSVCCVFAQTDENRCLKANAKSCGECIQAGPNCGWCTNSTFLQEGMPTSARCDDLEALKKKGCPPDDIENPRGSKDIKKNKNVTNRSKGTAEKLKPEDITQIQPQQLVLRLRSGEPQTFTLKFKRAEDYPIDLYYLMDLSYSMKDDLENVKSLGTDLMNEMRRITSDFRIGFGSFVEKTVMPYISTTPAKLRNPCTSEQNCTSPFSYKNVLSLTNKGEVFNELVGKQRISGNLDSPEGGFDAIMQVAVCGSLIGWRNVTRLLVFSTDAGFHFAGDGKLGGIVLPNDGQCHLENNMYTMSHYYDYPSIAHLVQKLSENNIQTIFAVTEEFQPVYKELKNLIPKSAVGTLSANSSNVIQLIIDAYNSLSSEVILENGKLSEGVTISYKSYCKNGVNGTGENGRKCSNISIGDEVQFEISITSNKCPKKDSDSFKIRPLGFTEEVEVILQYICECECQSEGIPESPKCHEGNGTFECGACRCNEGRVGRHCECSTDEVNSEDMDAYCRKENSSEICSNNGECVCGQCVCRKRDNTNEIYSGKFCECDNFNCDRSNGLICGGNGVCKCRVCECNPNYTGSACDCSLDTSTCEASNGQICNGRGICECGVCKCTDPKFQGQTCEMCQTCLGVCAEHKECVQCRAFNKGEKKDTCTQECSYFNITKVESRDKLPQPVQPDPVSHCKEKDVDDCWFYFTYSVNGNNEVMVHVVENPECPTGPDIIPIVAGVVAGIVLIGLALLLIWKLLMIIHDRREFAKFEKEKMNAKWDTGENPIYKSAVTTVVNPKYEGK
# Integrin beta-1 (Homo sapiens) + Integrin alpha-4 (Homo sapiens), sequence (P13612 whole entry, looked up): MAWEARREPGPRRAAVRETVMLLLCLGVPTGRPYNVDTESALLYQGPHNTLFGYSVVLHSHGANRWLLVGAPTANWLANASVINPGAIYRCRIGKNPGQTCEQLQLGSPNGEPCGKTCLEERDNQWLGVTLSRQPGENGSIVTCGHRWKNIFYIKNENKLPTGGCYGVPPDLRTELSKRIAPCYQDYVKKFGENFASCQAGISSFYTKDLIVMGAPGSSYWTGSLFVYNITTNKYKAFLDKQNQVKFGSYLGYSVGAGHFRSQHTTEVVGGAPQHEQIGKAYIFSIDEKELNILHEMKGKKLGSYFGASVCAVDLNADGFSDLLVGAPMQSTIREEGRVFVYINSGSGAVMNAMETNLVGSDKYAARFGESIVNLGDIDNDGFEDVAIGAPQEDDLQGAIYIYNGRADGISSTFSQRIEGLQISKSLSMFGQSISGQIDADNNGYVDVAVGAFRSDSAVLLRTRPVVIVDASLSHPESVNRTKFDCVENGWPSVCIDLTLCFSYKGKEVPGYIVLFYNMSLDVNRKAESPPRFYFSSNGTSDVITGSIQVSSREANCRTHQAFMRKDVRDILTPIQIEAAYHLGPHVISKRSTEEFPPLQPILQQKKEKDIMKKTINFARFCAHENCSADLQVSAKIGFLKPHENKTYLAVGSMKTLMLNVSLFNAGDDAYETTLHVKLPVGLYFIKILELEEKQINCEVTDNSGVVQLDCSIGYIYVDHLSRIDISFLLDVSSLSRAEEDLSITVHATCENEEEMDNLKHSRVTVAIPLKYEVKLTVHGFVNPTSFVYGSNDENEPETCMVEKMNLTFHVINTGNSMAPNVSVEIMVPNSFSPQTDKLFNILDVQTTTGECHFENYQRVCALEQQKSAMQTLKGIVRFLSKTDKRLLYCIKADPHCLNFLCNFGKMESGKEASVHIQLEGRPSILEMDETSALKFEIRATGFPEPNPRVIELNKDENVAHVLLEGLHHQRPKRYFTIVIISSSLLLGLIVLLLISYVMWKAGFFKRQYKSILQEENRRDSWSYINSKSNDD
# AP-2 complex subunit beta (Homo sapiens), sequence (P63010 whole entry, looked up, the tested form may be a part, one chain of several): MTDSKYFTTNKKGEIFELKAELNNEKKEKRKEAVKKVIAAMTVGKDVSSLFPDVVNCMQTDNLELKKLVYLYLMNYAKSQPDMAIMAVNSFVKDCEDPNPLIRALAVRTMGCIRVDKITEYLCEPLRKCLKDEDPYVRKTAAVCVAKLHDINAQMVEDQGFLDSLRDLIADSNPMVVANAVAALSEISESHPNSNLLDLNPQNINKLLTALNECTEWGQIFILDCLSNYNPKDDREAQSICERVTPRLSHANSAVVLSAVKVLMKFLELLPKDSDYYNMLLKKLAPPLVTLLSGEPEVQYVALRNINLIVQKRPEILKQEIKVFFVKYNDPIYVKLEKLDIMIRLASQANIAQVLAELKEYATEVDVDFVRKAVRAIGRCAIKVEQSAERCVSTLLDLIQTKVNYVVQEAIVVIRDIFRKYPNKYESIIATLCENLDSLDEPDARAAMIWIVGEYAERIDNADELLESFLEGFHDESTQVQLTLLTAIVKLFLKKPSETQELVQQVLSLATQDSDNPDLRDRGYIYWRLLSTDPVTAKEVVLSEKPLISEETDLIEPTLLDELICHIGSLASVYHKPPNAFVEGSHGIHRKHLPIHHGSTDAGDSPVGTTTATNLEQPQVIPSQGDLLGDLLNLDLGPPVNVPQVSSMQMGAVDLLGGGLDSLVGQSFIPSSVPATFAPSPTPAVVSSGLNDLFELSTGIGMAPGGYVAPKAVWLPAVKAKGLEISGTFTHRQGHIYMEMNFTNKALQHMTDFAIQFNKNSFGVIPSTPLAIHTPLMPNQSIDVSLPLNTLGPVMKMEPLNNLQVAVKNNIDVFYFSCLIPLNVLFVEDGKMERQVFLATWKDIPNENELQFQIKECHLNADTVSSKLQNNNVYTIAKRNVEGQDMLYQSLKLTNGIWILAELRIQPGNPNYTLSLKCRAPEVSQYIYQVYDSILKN
# ATP-binding cassette sub-family B member 6 (Homo sapiens), sequence (Q9NP58 whole entry, looked up): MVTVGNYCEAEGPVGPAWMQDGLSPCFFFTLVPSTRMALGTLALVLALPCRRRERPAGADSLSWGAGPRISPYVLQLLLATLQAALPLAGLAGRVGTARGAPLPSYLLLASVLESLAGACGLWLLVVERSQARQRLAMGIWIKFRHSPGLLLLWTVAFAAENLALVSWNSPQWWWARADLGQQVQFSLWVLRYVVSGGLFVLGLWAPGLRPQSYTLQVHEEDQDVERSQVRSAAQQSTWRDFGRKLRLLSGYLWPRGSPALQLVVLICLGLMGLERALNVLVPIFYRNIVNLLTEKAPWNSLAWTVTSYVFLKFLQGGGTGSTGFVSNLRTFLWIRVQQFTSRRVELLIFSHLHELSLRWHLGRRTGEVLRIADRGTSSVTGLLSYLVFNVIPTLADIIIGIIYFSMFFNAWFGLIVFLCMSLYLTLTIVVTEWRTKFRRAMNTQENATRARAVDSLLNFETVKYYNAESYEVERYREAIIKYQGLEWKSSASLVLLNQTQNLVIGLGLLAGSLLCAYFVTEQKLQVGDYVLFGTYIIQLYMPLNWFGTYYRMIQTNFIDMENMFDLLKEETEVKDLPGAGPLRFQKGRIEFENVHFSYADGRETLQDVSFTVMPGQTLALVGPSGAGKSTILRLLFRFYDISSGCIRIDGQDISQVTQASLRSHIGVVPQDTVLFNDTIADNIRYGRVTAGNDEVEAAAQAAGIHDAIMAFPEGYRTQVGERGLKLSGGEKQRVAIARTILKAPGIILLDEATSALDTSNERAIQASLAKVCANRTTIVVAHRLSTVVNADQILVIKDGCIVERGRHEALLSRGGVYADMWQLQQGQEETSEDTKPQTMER
SMILES,percent of DMSO control GFP [1],GFP response vs DMSO [2],percent response of DMSO control [3],GFP response vs DMSO [4],"GFP response, % of DMSO [5]",double positive events [6] [%],vesicle binding response [6],inhibition [7],superoxide response (% of plate) [8],aptamer binding inhibition [9],inhibition [10],response [11],binding (% of control) [12],efflux inhibition (fraction of control) [13],inhibition [14],differentiation response [15]
C[C@@H]1C[C@H]2[C@@H]3CCC4=CC(=O)C=C[C@]4(C)[C@@]3(F)[C@@H](O)C[C@]2(C)[C@@]1(O)C(=O)COP(=O)(O)O,104% (inactive),98.9% (inactive),101% (inactive),83.3% (inactive),93% (inactive),53.3,126% (inactive),20.3% (inactive),106% (inactive),2% (inactive),-3.37% (inactive),4.69% (inactive),96.9% (inactive),-0.09 (inactive),10% (inactive),-13.1% (inactive)
Cc1ccccc1-c1coc2cc(O)ccc2c1=O,98.5% (inactive),96.9% (inactive),90% (inactive),116% (inactive),97.3% (inactive),60.2,187% (inactive),-21.7% (inactive),89.2% (inactive),4% (inactive),30.2% (inactive),0.4% (inactive),99.1% (inactive),-0.05 (inactive),8% (inactive),-14.7% (inactive)
CCOc1cc2oc(=O)c3c(c2cc1Cl)CCC3,104% (inactive),99.9% (inactive),102% (inactive),111% (inactive),107% (inactive),51.1,165% (inactive),-6.77% (inactive),109% (inactive),1% (inactive),-15.2% (inactive),-4.08% (inactive),103% (inactive),-0.05 (inactive),6% (inactive),-11.5% (inactive)
CCN(CC)C(=O)c1ccc(O)c(OC)c1,94.2% (inactive),102% (inactive),98.8% (inactive),102% (inactive),102% (inactive),53.9,118% (inactive),25.9% (inactive),89% (inactive),0% (inactive),-2.62% (inactive),0.77% (inactive),101% (inactive),0.29 (inactive),15% (inactive),-9.89% (inactive)
COc1ccc(OCC(=O)N2c3ccc(C)cc3C3CN(C)CCC32)cc1 (centres undefined),104% (inactive),101% (inactive),105% (inactive),98.4% (inactive),96.1% (inactive),69.1,238% (inactive),10% (inactive),90.6% (inactive),-10% (inactive),-6.29% (inactive),-0.64% (inactive),106% (inactive),0.33 (inactive),5% (inactive),32.1% (inactive)
COc1cc(OC)cc(C(=O)N[C@@H](CCSC)c2nc3ccccc3[nH]2)c1,98% (inactive),88.7% (inactive),105% (inactive),91.3% (inactive),96.4% (inactive),49.2,158% (inactive),-13.3% (inactive),98.5% (inactive),1% (inactive),-7.65% (inactive),0.15% (inactive),99.3% (inactive),-0.12 (inactive),3% (inactive),-8.27% (inactive)
Cc1ncc([N+](=O)[O-])n1CCO,99.6% (inactive),93.8% (inactive),105% (inactive),97.4% (inactive),94.6% (inactive),59.8,172% (inactive),10% (inactive),98.8% (inactive),1% (inactive),-1.26% (inactive),3.07% (inactive),93.1% (inactive),0.18 (inactive),5% (inactive),-9.89% (inactive)
COc1cccc2c1C(=O)O/C2=C/c1ccc2c(c1)OCO2,95.2% (inactive),103% (inactive),93% (inactive),92.3% (inactive),83.8% (inactive),64.2,177% (inactive),-3.04% (inactive),106% (inactive),1% (inactive),-5.67% (inactive),-7.76% (inactive),99.8% (inactive),-0.35 (inactive),8% (inactive),-24.4% (inactive)
CC1(C)OC2OC(C(=O)N/N=C/c3ccccc3F)C3OC(C)(C)OC3C2O1 (centres undefined),100% (inactive),106% (inactive),97.9% (inactive),101% (inactive),101% (inactive),53.1,164% (inactive),12.8% (inactive),103% (inactive),1% (inactive),0.54% (inactive),1.25% (inactive),96.5% (inactive),0.52 (active),9% (inactive),-13.1% (inactive)
